Of roughly 7,900 targets only a part is listed; those with a hit were picked by preference. About 0.6% of all pairs of compound and target were hits.
Compound: O=C(O)c1ccc2c(c1)nc(Nc1cccc(Cl)c1)c1ccncc12 [silmitasertib]
Experiment: log2 fold change, soluble protein after heating vs DMSO (PISA); higher = thermal stabilisation; K562 cells, 10 uM, 30 min; active = over 0.2 and 3.5 SD of the protein, either way, in both replicates (recomputed)
How it was run: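 Soluble protein was defined as the supernatant after 21,000xg for 90 min. It came from K562 cells at 2×10^6 cells/mL given 10 μM compound for 30 min, heated in aliquots for 3 min across 48°C-58°C, pooled, and extracted in PBS with 0.5% NP-40 at 4°C, and was quantified by TMTpro 16plex LC-MS/MS with equalised channel sums. Thermal stability against control samples, from duplicates, is reported as log2 fold change.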

Sequence of UniProt P35227 (P35227 whole entry, looked up): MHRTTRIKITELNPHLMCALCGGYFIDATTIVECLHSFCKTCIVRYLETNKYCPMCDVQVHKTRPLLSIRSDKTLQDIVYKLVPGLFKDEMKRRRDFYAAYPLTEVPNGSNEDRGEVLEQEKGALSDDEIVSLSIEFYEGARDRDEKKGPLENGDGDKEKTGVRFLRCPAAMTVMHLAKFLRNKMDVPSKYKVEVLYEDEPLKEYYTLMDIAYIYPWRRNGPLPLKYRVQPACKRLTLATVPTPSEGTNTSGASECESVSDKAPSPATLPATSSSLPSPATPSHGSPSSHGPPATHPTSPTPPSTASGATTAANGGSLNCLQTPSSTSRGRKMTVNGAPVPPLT
Sequence of UniProt Q14997 (Q14997 whole entry, looked up): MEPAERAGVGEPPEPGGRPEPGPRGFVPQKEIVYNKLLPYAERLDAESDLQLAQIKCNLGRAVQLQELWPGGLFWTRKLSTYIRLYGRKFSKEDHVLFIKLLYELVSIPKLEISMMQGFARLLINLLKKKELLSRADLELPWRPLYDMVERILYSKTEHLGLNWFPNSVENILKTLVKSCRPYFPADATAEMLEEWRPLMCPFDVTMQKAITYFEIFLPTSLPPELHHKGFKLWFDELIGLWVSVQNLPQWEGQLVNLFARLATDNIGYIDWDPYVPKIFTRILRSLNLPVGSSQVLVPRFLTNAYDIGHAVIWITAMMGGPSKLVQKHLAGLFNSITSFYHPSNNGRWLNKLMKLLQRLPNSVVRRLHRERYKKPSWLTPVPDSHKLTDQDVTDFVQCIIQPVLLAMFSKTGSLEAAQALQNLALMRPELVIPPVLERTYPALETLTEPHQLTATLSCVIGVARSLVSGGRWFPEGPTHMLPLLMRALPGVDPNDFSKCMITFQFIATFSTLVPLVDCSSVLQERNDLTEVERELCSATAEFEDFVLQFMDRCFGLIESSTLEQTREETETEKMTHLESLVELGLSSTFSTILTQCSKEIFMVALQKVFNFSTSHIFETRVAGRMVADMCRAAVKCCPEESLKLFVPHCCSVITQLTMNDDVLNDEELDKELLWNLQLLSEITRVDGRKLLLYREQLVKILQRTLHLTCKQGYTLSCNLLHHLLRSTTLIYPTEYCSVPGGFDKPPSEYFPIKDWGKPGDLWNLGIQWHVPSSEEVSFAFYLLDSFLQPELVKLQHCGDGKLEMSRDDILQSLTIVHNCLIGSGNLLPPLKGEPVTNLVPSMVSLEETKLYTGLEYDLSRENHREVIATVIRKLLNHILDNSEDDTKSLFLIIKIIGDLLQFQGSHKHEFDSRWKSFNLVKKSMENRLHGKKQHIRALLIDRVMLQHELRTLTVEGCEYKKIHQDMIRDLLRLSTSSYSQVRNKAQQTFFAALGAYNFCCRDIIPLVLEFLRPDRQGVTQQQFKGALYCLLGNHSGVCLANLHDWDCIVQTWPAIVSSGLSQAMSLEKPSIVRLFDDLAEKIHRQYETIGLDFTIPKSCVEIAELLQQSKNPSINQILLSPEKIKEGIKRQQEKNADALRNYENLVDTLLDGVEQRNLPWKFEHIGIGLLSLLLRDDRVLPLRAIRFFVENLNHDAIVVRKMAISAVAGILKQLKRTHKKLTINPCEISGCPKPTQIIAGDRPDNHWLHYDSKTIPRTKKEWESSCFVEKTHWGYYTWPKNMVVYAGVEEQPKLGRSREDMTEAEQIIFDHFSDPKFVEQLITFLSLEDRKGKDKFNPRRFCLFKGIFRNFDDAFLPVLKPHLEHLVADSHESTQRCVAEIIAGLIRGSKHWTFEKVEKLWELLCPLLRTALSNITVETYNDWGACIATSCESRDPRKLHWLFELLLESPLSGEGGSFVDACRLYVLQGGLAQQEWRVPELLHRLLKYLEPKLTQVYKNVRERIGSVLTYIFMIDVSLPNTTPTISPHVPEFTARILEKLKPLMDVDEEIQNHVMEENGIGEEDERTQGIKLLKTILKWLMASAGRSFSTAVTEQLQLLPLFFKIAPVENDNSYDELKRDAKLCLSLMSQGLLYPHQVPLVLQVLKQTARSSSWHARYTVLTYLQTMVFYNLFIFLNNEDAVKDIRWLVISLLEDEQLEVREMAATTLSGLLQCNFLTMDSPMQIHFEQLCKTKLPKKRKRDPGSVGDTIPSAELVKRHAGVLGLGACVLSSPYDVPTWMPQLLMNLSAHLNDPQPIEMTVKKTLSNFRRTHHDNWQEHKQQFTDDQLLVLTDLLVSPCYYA
Sequence of UniProt P11216 (P11216 whole entry, looked up): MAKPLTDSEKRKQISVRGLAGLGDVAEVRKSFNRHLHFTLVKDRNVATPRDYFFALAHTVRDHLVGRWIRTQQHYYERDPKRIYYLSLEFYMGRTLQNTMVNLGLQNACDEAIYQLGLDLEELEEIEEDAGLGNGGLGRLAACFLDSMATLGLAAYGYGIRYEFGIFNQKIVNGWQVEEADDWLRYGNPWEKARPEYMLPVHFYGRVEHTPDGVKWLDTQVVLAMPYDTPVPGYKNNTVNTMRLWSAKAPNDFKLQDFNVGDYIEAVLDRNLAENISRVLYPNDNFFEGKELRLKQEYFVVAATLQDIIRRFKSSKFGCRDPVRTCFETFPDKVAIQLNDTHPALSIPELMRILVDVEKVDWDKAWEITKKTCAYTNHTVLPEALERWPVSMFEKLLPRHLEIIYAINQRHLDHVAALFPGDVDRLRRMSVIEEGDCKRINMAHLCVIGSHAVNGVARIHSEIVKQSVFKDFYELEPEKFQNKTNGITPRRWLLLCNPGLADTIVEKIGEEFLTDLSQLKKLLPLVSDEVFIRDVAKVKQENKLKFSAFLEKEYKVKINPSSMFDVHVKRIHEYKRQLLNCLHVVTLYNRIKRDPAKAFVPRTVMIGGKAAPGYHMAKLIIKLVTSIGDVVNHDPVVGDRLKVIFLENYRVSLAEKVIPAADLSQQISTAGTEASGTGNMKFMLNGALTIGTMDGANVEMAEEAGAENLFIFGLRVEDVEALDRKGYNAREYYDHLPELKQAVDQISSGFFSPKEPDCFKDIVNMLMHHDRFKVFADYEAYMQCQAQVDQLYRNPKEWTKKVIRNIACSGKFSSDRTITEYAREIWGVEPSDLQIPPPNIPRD
Sequence of UniProt P53609 (P53609 whole entry, looked up): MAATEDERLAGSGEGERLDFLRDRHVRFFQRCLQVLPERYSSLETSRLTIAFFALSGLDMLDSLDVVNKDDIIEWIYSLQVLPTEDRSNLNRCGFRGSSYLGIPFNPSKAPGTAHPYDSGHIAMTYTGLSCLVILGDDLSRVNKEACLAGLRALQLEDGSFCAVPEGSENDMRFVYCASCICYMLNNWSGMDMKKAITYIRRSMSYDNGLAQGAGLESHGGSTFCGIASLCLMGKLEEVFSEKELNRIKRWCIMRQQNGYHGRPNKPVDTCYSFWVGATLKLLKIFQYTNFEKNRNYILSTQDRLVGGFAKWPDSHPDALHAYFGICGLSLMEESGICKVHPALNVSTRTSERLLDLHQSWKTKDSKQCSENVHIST
Sequence of UniProt P62136 (P62136 whole entry, looked up): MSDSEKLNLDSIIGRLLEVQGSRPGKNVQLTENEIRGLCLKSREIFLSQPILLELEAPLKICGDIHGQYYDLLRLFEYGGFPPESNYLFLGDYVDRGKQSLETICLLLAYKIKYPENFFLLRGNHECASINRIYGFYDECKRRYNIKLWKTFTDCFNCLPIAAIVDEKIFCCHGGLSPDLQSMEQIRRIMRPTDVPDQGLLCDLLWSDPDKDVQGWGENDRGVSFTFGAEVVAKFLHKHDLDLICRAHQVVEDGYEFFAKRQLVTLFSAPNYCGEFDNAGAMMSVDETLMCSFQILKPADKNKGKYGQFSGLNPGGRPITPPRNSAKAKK
Sequence of UniProt O60256 (O60256 whole entry, looked up): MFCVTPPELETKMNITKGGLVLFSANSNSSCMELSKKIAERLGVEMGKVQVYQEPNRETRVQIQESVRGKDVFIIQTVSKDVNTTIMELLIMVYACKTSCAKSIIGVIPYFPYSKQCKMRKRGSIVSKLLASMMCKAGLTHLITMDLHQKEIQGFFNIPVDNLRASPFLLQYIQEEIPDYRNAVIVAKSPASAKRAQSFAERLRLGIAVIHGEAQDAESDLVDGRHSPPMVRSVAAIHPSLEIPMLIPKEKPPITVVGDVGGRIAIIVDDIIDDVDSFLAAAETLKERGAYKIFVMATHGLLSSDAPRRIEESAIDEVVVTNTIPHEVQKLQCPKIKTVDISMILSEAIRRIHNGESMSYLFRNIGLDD
Sequence of UniProt O15162 (O15162 whole entry, looked up): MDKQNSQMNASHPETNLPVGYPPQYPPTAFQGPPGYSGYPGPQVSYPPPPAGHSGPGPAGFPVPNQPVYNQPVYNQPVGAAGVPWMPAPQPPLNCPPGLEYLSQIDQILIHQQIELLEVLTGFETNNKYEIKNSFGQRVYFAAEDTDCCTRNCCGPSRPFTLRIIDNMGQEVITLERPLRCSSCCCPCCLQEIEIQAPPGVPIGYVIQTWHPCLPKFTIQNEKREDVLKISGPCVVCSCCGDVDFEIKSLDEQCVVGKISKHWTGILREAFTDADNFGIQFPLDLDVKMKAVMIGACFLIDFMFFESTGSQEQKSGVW
Sequence of UniProt Q8TAP8 (Q8TAP8 whole entry, looked up): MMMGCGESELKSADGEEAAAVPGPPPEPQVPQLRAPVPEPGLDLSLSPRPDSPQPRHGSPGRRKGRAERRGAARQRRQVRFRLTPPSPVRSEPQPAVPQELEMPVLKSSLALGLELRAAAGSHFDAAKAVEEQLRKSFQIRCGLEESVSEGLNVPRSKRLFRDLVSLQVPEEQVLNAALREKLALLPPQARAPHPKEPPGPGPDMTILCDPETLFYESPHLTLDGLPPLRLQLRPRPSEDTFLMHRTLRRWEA
Sequence of UniProt Q9Y2Y1 (Q9Y2Y1 whole entry, looked up): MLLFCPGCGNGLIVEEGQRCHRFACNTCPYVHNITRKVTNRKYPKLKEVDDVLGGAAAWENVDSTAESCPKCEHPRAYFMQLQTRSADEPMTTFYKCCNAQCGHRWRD
Sequence of UniProt P53801 (P53801 whole entry, looked up): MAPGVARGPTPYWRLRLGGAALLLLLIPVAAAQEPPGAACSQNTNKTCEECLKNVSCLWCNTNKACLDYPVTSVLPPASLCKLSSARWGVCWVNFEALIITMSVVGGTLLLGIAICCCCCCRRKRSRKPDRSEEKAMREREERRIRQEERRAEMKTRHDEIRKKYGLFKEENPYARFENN

log2 fold change, inactive:
PYGB (UniProt P11216) -0.005
PRKCB isoform 2 (UniProt P05771) 0.032
PCYT1B (UniProt Q9Y5K3) 0.077
PRPSAP2 (UniProt O60256) 0.011
POGLUT1 (UniProt Q8NBL1) 0
PSMC2 (UniProt P35998) -0.015
PDE4DIP isoform 4 (UniProt Q5VU43) -0.041
PCGF2 (UniProt P35227) 0.051
POLR3K (UniProt Q9Y2Y1) 0.013
PTTG1IP (UniProt P53801) 0.083
PPP6R1 (UniProt Q9UPN7) 0.013
PIGG (UniProt Q5H8A4) 0.025
POLR2K (UniProt P53803) 0.097
PRKAR2B (UniProt P31323) 0.008
PSME4 (UniProt Q14997) -0.007
PPP1R35 (UniProt Q8TAP8) 0.003
PMPCA (UniProt Q10713) -0.061
PPP1CA (UniProt P62136) 0
PLSCR1 (UniProt O15162) 0.022
PDS5A (UniProt Q29RF7) 0.017
PGGT1B (UniProt P53609) 0.021
PKN2 (UniProt Q16513) 0.01
PMM2 (UniProt O15305) -0.001
